High-throughput results as filed in PubChem BioAssay.
Tau fibril ThT – blocks human tau fibril formation measured by thioflavin T. P10636. Potency, µM (titrated, usually from 57.4 µM), hits mostly inhibitors. recombinant tau K18 P301L, heparin-induced fibrillization, ThT fluorescence. 270,000 compounds, 2.1% hits; also: nearly all actives have a fitted effect of over 55% in size
Target sequence (P10636 561-689 P618L limits assumed): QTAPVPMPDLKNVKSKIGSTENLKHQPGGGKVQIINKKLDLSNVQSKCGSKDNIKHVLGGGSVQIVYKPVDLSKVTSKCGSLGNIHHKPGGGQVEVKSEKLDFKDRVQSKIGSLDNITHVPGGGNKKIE
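ThT emission at 510 nm, taken 1 hr after adding 30 uM dye, quantifies aggregates formed when 20 uM heparin acts on human tau K18 P301L for 6 hr at 37 C.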
Tau fluor cs – counter-screen for tau fibril formation inhibitors. tau K18 P301L (four-repeat tau fragment) Alexa594 fluorescence, heparin fibrillization. Potency, µM (top dose mostly 57.7 µM). 280,000 compounds, 0.93% hits. AID 1463; also: nearly all actives have a fitted effect of over 55% in size
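Human K18 P301L tau (15 uM unlabeled plus 0.24 uM Alexa 594-labeled, final) in 100 mM sodium acetate pH 7 was mixed with compound and 20 uM heparin and incubated 6 hr at 37 C.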
FBPA coupling cs – coupling enzyme interference in Giardia aldolase counter-screen; coupling enzyme system counterscreen, AmpLite Red fluorescence; activity change, negative = inhibition, % at 58.2 µM, hits read low; 290,000 compounds, 0.67% hits; AID 2472; in the data active = activity change below about -30%
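Counterscreen lacking aldolase: glyceraldehyde-3-phosphate coupling-enzyme reagent preincubated 10 min at RT with compound (at 57.5 uM final), then substrate/coupling system with AmpLite Red added; fluorescence read at 525/598 nm after 20 min RT.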
KDM4E inh – JMJD2E (human) inhibition; B2RXH2; JMJD2E catalytic domain, FDH-coupled NADH fluorescence (FDH is formaldehyde dehydrogenase); Potency, µM (top dose mostly 57.1 µM), actives largely listed as inhibitors; 230,000 compounds, 1.6% hits; AID 2147; active = well fitted inhibition curve with a large enough effect, not every such curve was filed as active; inconclusive = small, poorly fitted or top-dose-only effect, or another doubt; inactive = no such curve, though single readings can be large or run the other way; also: nearly all actives have a fitted effect of over 50% in size
Target sequence (B2RXH2 1-337 limits assumed): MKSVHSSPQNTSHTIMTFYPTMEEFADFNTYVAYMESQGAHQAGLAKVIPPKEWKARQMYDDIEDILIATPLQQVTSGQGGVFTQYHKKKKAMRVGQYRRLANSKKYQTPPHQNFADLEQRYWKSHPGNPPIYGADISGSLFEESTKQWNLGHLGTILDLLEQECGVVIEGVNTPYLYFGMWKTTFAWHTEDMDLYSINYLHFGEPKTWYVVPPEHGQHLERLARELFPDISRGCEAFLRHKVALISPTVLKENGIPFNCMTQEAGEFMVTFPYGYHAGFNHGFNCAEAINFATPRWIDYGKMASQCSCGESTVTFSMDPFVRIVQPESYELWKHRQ
Tau fibril FP – inhibitors of human tau fibril formation; Potency, µM (top dose mostly 57.7 µM), hits mostly inhibitors; P10636; 280,000 compounds, 0.39% hits; K18 P301L tau heparin fibrillization, Alexa594 FP, 6 h; also: nearly all actives have a fitted effect of over 55% in size
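Quantitative HTS format: compounds meet 15 uM recombinant K18 P301L tau and Alexa 594-tau tracer in 100 mM sodium acetate pH 7; 20 uM heparin triggers fibrillization at 37 C over 6 hr; FP gives the signal.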
Each line names hits and unclear results; the compound was inactive in the other large screens; ! = not confirmed by another sample; [ ] = remark or other dose. Hits are enriched below; roughly 3% of the tested compounds scored in any of these assays. Unless noted, calls follow the shape of the dose curve; as a rule, active = well fitted curve in the direction sought with a large enough effect; inconclusive = small, poorly fitted or top-dose-only effect, or another doubt; inactive = no such curve, though single readings can be large; an effect the other way counts as inactive or inconclusive.

COc1ccc(Nc2nc(N)c([N+](=O)[O-])c(NCc3ccccc3)n2)cc1	Tau fibril ThT inconclusive, Tau fluor cs 14µM[quencher]
CCCC(=O)C1=C(c2cccc(OC)c2)N(C(=O)CCC)n2c(C)nnc2S1	Tau fibril ThT inconclusive, Tau fibril FP inconclusive (no result: FBPA coupling cs, KDM4E inh)
O=C(Nc1ccc(Cl)cc1Cl)NC1CCCC1	none
c1coc(CNc2nc(N3CCCCC3)nc3ccccc23)c1	KDM4E inh inconclusive
CC1=CC(=O)c2c(O)ccc(O)c2C1=O	Tau fibril ThT inconclusive, Tau fluor cs inconclusive, KDM4E inh inconclusive, Tau fibril FP inconclusive
CCOC(=O)c1ccc2ncc(C(=O)OCC)c(NCCN3CCOCC3)c2c1	none (no result: Tau fibril ThT, Tau fluor cs, KDM4E inh, Tau fibril FP)
CC(=O)n1c2ccccc2c2nc(NC(C)C)sc21	Tau fibril ThT 22µM, Tau fibril FP inconclusive
COc1cccc(/C=N/NC(=O)CCn2c3ccccc3c3ccccc32)c1	KDM4E inh inconclusive, Tau fibril FP inconclusive
Nc1c(C(=O)Nc2ccc(S(=O)(=O)N3CCCC3)cc2)sc2nc3ccc(OC(F)(F)F)cc3cc12	Tau fibril ThT 5.6µM
COc1ccc(OCCNc2cc(N3CCCCC3)ccc2[N+](=O)[O-])cc1	Tau fibril ThT inconclusive, Tau fluor cs inconclusive, Tau fibril FP inconclusive
CCC(C)Nc1nc(-c2ccc3c(c2)NC(=O)CO3)cs1 (stereo unspecified)	Tau fibril ThT inconclusive, Tau fluor cs inconclusive
O=C(Nc1cccc(Cl)c1Cl)c1cc(S(=O)(=O)N2CCCCC2)ccc1F	none (no result: FBPA coupling cs, KDM4E inh)
Cc1ccc(S(=O)(=O)/C(C#N)=C/c2c[nH]c3ccccc23)cc1	Tau fibril ThT inconclusive, Tau fluor cs 10µM[quencher], Tau fibril FP 13µM
CCOC(=O)c1ccc(COC(=O)c2ccc3c(c2)-c2ccccc2C3=O)cc1	Tau fibril ThT inconclusive
c1ccc(-c2cn3c(n2)-c2ccccc2C3)cc1	Tau fibril ThT inconclusive, KDM4E inh 3.2µM
COC(=O)CCCC1=CC2=C(c3ccccc3)C(=O)C(C)(OC(=O)C3CCCC3)C(=O)C2=CN1C1CCCCC1 (stereo unspecified)	Tau fibril ThT inconclusive, FBPA coupling cs -31!, KDM4E inh inconclusive
Cc1nc(NC(=O)c2ccccc2)sc1-c1csc(Nc2ccc(Cl)cc2Cl)n1	Tau fibril ThT inconclusive, Tau fluor cs inconclusive, KDM4E inh inconclusive
S=C(NNc1ccc2ccccc2c1)NC1CCCCC1	Tau fibril ThT 25µM, Tau fluor cs inconclusive, KDM4E inh 11µM, Tau fibril FP inconclusive
COc1ccc(S(=O)(=O)NCCC(=O)NCc2ccccc2)cc1	Tau fluor cs 7.9µM[quencher], Tau fibril FP inconclusive
CC(C)(C)C(=O)CSc1nc2c(c(-c3cccs3)c1C#N)CCC2	none
O=C(Nc1ccc(Cl)c(Cl)c1)Nc1ccccc1NS(=O)(=O)c1cccs1	Tau fibril ThT inconclusive, Tau fluor cs 7.08µM[quencher], Tau fibril FP 14.1µM
COc1ccc(NC(=O)Cn2c(=O)n(Cc3nc(-c4ccccc4)no3)c(=O)c3ccccc32)cc1Cl	Tau fibril ThT inconclusive, Tau fibril FP inconclusive (no result: FBPA coupling cs, KDM4E inh)
Cc1cc(C2=CC(C)(c3cc(C)oc3C)Nc3nc(C(F)(F)F)nn32)c(C)o1 (stereo unspecified)	Tau fibril ThT 28µM, KDM4E inh inconclusive, Tau fibril FP inconclusive
COCCN1C=C2C(=O)C(C)(OC(=O)C3CCCC3)C(=O)C(c3ccccc3)=C2C=C1CCCC(=O)OC (stereo unspecified)	KDM4E inh inconclusive
O=C(/C=C/c1ccc2c(c1)OCO2)Nc1c(C(=O)O)[nH]c2ccccc12	Tau fibril ThT 13µM
CCCn1c(/N=C/c2c[nH]c3ccccc23)nc2ccccc21	Tau fluor cs inconclusive, Tau fibril FP inconclusive
Clc1ccc(Nc2nc(-c3cccnc3)cs2)cc1	Tau fibril ThT inconclusive, Tau fluor cs inconclusive
CCOC(=O)c1cnc2ccc(Cl)cc2c1Nc1ccc(N2CCOCC2)cc1	Tau fibril ThT 16µM, Tau fluor cs inconclusive (no result: FBPA coupling cs, KDM4E inh)
Oc1cccc(Nc2nc(O)c(/C=C3\C=Nc4ccccc43)s2)c1	Tau fibril ThT 4µM, Tau fluor cs 11µM[quencher]
O=C(Cc1c(O)c2ccccc2oc1=O)c1ccc(C(F)(F)F)cc1	none (no result: Tau fibril ThT, Tau fluor cs, KDM4E inh, Tau fibril FP)
COc1ccc(N2CCN(C(c3ccc(F)cc3)c3sc4nc(-c5ccco5)nn4c3O)CC2)cc1 (stereo unspecified)	Tau fibril ThT inconclusive, Tau fluor cs inconclusive (no result: FBPA coupling cs, KDM4E inh)
Nc1nc(Nc2ccc(Cl)cc2)nc(NCc2ccco2)c1[N+](=O)[O-]	Tau fibril ThT inconclusive, Tau fluor cs inconclusive, Tau fibril FP 16µM
CC[C@@H](C)[C@@H](CO[C@@H](Cc1ccccc1)C(=O)N[C@@H](CCS(C)(=O)=O)C(=O)OC(C)C)NC[C@@H](N)CS	Tau fibril ThT 35µM, Tau fibril FP inconclusive (no result: KDM4E inh)
